According to PubChem BioAssay (NCATS):
Results filed as inconclusive are left out. A number with no mark means an inactive call. The source made the active and inactive calls. Calls come from the whole dose curve; as a rule, active = well fitted inhibition curve with a large enough effect; inconclusive = small, poorly fitted or top-dose-only effect; inactive = flat fitted curve, though single readings scatter.

Tested on: CP237
Test: qHTS profiling for inhibitors of Plasmodium falciparum proliferation (AID 504749);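 note: 0% = DMSO vehicle and full inhibition = artemisinin control; nearly all actives have a fitted effect of over 60% in size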
Details: P. falciparum in erythrocytes, SYBR Green DNA, 72 h; series mostly up to 28.7 µM; activity, negative = inhibition: at the top concentration
Method in brief: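 SYBR Green fluorescence of parasite DNA, read after lysis and overnight dark incubation, measured growth over 72 h in erythrocyte culture at 0.3% parasitemia and 2.5% hematocrit. Data normalised to DMSO and 0.29 uM artemisinin, with plate-drift correction.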

With [O-][n+]1cccc(CO)c1 as the compound, how does the “activity, negative = inhibition” value read?
Its value is 0.988%.

Cc1cccc(C)c1NC(=O)CN(CC(=O)O)CC(=O)O was tested. Which “activity, negative = inhibition” value did it give?
The value was -2.28%.

With O=C(O)[C@@H]1CSCN1 as the compound, how does the “activity, negative = inhibition” value read?
The value was -4.52%.

How did the “activity, negative = inhibition” value turn out when COc1cc2[nH]c(=O)[nH]c(=O)c2cc1OC was run?
The value was 4.33% [at 12.8 µM].

How did the “activity, negative = inhibition” value turn out when N[C@@H](CSCCCO)C(=O)O was run?
Its value is 3.66%.

How did the “activity, negative = inhibition” value turn out when O=c1[nH]c(=O)c2[nH]c(=O)[nH]c2[nH]1 was run?
The value was 7.18%.

How did the “activity, negative = inhibition” value turn out when CCCCCCCCCCCCCCCCCCOCC(O)CO (stereo unspecified) was run?
Its value is -0.0353%.

With O=C(O)c1ccccc1-c1ccc(C(F)(F)F)cc1 as the compound, how does the “activity, negative = inhibition” value read?
Its value is 0.455%.

With C[C@](N)(Cc1ccc(O)cc1)C(=O)O as the compound, how does the “activity, negative = inhibition” value read?
Its value is 3.49%.

With O=C1OC(OC(=O)c2cccnc2Nc2cccc(C(F)(F)F)c2)c2ccccc21 (stereo unspecified) as the compound, how does the “activity, negative = inhibition” value read?
Its value is 5.19%.

With Nc1ccc(S(=O)(=O)Nc2ccccc2)cc1 as the compound, how does the “activity, negative = inhibition” value read?
Its value is -4.02%.

For NC(=O)NNc1ccccc1, which Potency is on record?
Its Potency is “inactive”.

How did the “activity, negative = inhibition” value turn out when CC1(C)[C@@H]2CC[C@@]1(C)C(=O)C2 was run?
Its value is 10.1%.

How did the “activity, negative = inhibition” value turn out when CCC(=O)Nc1ccc(O)cc1 was run?
Its value is 5.32%.

How did the “activity, negative = inhibition” value turn out when CC1(C)CO[C@@H](CC(=O)O)CN1 was run?
The value was 2.78%.

With CCCCc1ncc(/C=C(\Cc2cccs2)C(=O)O)n1Cc1ccc(C(=O)O)cc1 as the compound, how does the “activity, negative = inhibition” value read?
The value was -0.695%.

For NCCNCCNCCNCCN, which “activity, negative = inhibition” value is on record?
The value was 3.5%.

Which Potency does the source give for CCN(CC)CCSC(=O)C(c1ccccc1)c1ccccc1 here?
Its Potency is “inactive”.

C=Cc1c(C)c2cc3[nH]c(cc4nc(cc5nc(cc1[nH]2)C(C)=C5CCC(=O)O)C(CCC(=O)O)=C4C)c(C)c3C=C was tested. Which “activity, negative = inhibition” value did it give?
Its value is 5.02%.

With NCC(=O)CCC(=O)O as the compound, how does the “activity, negative = inhibition” value read?
The value was -1.38%.

For COc1cc(C(=O)N2CCOCC2)cc(OC)c1OC, which Potency is on record?
The Potency was “inactive”.

Which “activity, negative = inhibition” value does the source give for Cc1cccc(Nc2cc(Cl)nc(SCC(=O)O)n2)c1C here?
The value was 1.18%.

With O=C(O)COc1nn(Cc2ccccc2)c2ccccc12 as the compound, how does the “activity, negative = inhibition” value read?
Its value is 1.41%.

With CC(=O)NC(Cc1ccccc1)C(=O)O (stereo unspecified) as the compound, how does the “activity, negative = inhibition” value read?
Its value is -21.7%.

Cc1cc(CC(=O)O)n(C)c1C(=O)c1ccc(Cl)cc1 was tested. Which Potency did it give?
The Potency was “inactive”.

With CCCOC(=O)c1ccccc1 as the compound, how does the “activity, negative = inhibition” value read?
The value was 1.34%.

How did the “activity, negative = inhibition” value turn out when CCCCC(CC)COC(=O)c1ccccc1O (stereo unspecified) was run?
The value was 9.21%.

For Oc1cccc(O)c1, which “activity, negative = inhibition” value is on record?
Its value is 8.06%.

For CC(=O)CCC(=O)O, which “activity, negative = inhibition” value is on record?
The value was -1.35%.

COc1cc(C)c(Cc2cnc(N)nc2N)cc1OC was tested. Which “activity, negative = inhibition” value did it give?
The value was -23.5%.

Which “activity, negative = inhibition” value does the source give for CCN(CC)CCNC(=O)c1cc(Cl)c(N)cc1OC here?
The value was -2.17%.

CCCn1cnc2c1c(=O)n(CCCCC(C)=O)c(=O)n2C was tested. Which “activity, negative = inhibition” value did it give?
Its value is 0.35%.

With O=C1c2c(O)cccc2Cc2cccc(O)c21 as the compound, how does the “activity, negative = inhibition” value read?
Its value is 10%.

With Cc1ncc(COP(=O)(O)O)c(C=O)c1O as the compound, how does the “activity, negative = inhibition” value read?
The value was -3.18%.

For O=c1cc(CO)occ1O, which “activity, negative = inhibition” value is on record?
The value was 1.64%.

How did the “activity, negative = inhibition” value turn out when COc1ccc2c(c1)C(=O)N(CCc1ccc(S(=O)(=O)NC(=O)NC3CCCCC3)cc1)C(=O)C2(C)C was run?
Its value is -2.73% [at 12.8 µM].
